“And” between values parts separate entries of the source, which are not always exact repeats. Equal values may be shown once. Records with an inconclusive call do not appear. Where a structure was tested more than once in an assay, its records may differ in their call. The source made the active and inactive calls. The calls were made as follows, unless noted: active = hit-call score of the fitted dose curve at least 0.9, where 1 is the maximum; inactive = score below 0.9.
Tests used:
[1] = read-out: Interleukin-8 (IL8), CXCL8 (gene 3576); test: BSK_3C_IL8: BioMAP Diversity Plus: 3C Assay for Interleukin-8 (IL8) Biomarker Activity (AID 2283020); conditions: primary human endothelial cells (HUVEC); actives raise or lower the signal
Procedure, shortened: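 HUVEC, 3C stimulation; 24 h compound exposure; IL-8 read by ELISA; gain or loss of signal fitted relative to DMSO control.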

[2] = read-out: Monokine induced gamma interferon (MIG), CXCL9 (gene 4283); test: BSK_3C_MIG: BioMAP Diversity Plus: 3C Assay for Monokine induced gamma interferon (MIG) Biomarker Activity (AID 2283021); conditions: primary human endothelial cells (HUVEC); actives raise or lower the signal;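 as to AC50: MIG protein level measured by immunoassay in the treated endothelial cultures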
Procedure, shortened: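 HUVEC, 3C system; 24 h chemical exposure; MIG by ELISA; bidirectional fit vs DMSO baseline.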

[3] = target: human Vitamin D Receptor (VDR), VDR (gene 7421) (UniProt P11473); test: ATG_VDR_TRANS: Attagene TRANS-FACTORIAL HepG2 Assay for human Vitamin D Receptor (VDR) (AID 2283022; active = hit-call score of the fitted dose curve at least 0.9, where 1 is the maximum)
Procedure, shortened: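 Multiplexed TRANS reporter in HepG2; 24 h treatment; reporter mRNA by RT-PCR plus capillary electrophoresis; upregulation scored relative to DMSO.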

[4] = BSK_3C_SRB: Viability Assessment in the BioMAP Diversity Plus: 3C Assay (AID 2283023); conditions: primary human endothelial cells (HUVEC);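 also: fitted both ways against DMSO so a hit may be signal rise or drop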
Procedure, shortened: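 Overt cytotoxicity is gauged in parallel confluent HUVEC cultures by SRB total-protein staining at the time of biomarker measurement, 24 h after dosing. Gain or loss of signal is fitted versus DMSO.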

[5] = read-out: Matrix Metallopeptidase 1 (MMP1), MMP1 (gene 4312); test: BSK_BE3C_MMP1: BioMAP Diversity Plus: BE3C Assay for Matrix Metallopeptidase 1 (MMP1) Biomarker Activity (AID 2283024); conditions: primary human bronchial epithelial cells; actives raise or lower the signal
Procedure, shortened: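 ELISA read-out of MMP1 in human lung bronchial epithelial primary cultures, 24 h post-dose; bidirectional curve fit vs DMSO baseline, gain or loss of signal scored.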

[6] = read-out: Pselectin, SELP (gene 6403); test: BSK_4H_Pselectin: BioMAP Diversity Plus: 4H Assay for Pselectin Biomarker Activity (AID 2283026); conditions: primary human endothelial cells (HUVEC); actives raise or lower the signal
Procedure, shortened: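 HUVEC, 24 h chemical exposure; P-selectin read by ELISA. Bidirectional curve fit vs DMSO baseline; gain or loss of signal scored.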

[7] = BSK_4H_SRB: Viability Assessment in the BioMAP Diversity Plus: 4H Assay (AID 2283027); conditions: primary human endothelial cells (HUVEC);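 also: cells exposed to compound for 24 h before staining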;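 as to AC50: curves fitted both ways versus DMSO so AC50 may be loss or gain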
Procedure, shortened: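 Cytotoxicity readout: sulforhodamine B (0.1%) staining of total protein after 10% TCA fixation, measured at 560 nm in human umbilical vein endothelium at 24 h. DMSO set the baseline; fitting was bidirectional.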

[8] = BSK_BE3C_SRB: Viability Assessment in the BioMAP Diversity Plus: BE3C Assay (AID 2283028); conditions: primary human bronchial epithelial cells;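 also: measured 24 h after chemical dosing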;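 as to AC50: fitted both ways so AC50 may mark signal gain or loss versus DMSO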
Procedure, shortened: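 SRB total-protein staining (0.1%, after TCA fixation) of chemically dosed human bronchial epithelial primary cells at 24 h; DMSO serves as the negative control for bidirectional curve fitting.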

[9] = read-out: Thrombomodulin, THBD (gene 7056); test: BSK_3C_Thrombomodulin: BioMAP Diversity Plus: 3C Assay for Thrombomodulin Biomarker Activity (AID 2283029); conditions: primary human endothelial cells (HUVEC); actives raise or lower the signal
Procedure, shortened: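 HUVEC, 3C conditions; compound 24 h; thrombomodulin by ELISA; bidirectional curve fit vs DMSO baseline; parallel SRB total-protein staining for cytotoxicity.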

[10] = read-out: Urokinase-type plasminogen activator receptor (uPAR), PLAUR (gene 5329); test: BSK_4H_uPAR: BioMAP Diversity Plus: 4H Assay for Urokinase-type plasminogen activator receptor (uPAR) Biomarker Activity (AID 2283030); conditions: primary human endothelial cells (HUVEC); actives raise or lower the signal
Procedure, shortened: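 Endpoint derived via bidirectional curve fitting against DMSO baseline; readout was ELISA detection of uPAR on umbilical vein endothelial cells at 24 h post-treatment, with SRB-stained parallel cultures assessing cytotoxicity.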

[11] = read-out: Vascular endothelial growth factor receptor 2 (Homo sapiens) (UniProt P35968); test: BSK_4H_VEGFRII: BioMAP Diversity Plus: 4H Assay for Vascular endothelial growth factor receptor 2 (VEGFR2) Biomarker Activity (AID 2283031); conditions: primary human endothelial cells (HUVEC); actives raise or lower the signal;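 as to AC50: cell-surface VEGFR2 protein level quantified by ELISA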
Procedure, shortened: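 In this multiplexed HUVEC system, biomarker ELISA was performed after 24 h chemical exposure. Parallel SRB staining (TCA fixation, 560 nm) tracked cytotoxicity; DMSO served as baseline.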

[12] = read-out: Human Leukocyte Antigen - DR isotype (HLADR), HLA-DRA (gene 3122); test: BSK_BE3C_HLADR: BioMAP Diversity Plus: BE3C Assay for Human Leukocyte Antigen - DR isotype (HLADR) Biomarker Activity (AID 2283032); conditions: primary human bronchial epithelial cells; actives raise or lower the signal
Procedure, shortened: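 Primary human bronchial epithelial cells (BE3C); 24 h chemical exposure; HLA-DR by ELISA; bidirectional curve fit vs DMSO baseline.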

[13] = read-out: Vascular cell adhesion molecule 1 (VCAM1), VCAM1 (gene 7412); test: BSK_4H_VCAM1: BioMAP Diversity Plus: 4H Assay for Vascular cell adhesion molecule 1 (VCAM1) Biomarker Activity (AID 2283033); conditions: primary human endothelial cells (HUVEC); actives raise or lower the signal
Procedure, shortened: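 HUVEC, 24 h post-dose; VCAM-1 by ELISA. Bidirectional curve fit vs DMSO baseline. Parallel SRB total-protein stain (0.1% SRB after 10% TCA fixation, 560 nm) for cytotoxicity.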

[14] = read-out: Interferon-gamma inducible Protein 10 (IP10), CXCL10 (gene 3627); test: BSK_BE3C_IP10: BioMAP Diversity Plus: BE3C Assay for Interferon-gamma inducible Protein 10 (IP10) Biomarker Activity (AID 2283034); conditions: primary human bronchial epithelial cells; actives raise or lower the signal
Procedure, shortened: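 ELISA readout of IP-10 in BE3C system: primary human bronchial epithelial cells, 24 h post-dosing; bidirectional curve fit vs DMSO baseline.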

[15] = read-out: Plasminogen activator inhibitor-1 (PAI1), SERPINE1 (gene 5054); test: BSK_BE3C_PAI1: BioMAP Diversity Plus: BE3C Assay for Plasminogen activator inhibitor-1 (PAI1) Biomarker Activity (AID 2283037); conditions: primary human bronchial epithelial cells; actives raise or lower the signal
Procedure, shortened: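 ELISA read-out of PAI-1 from human bronchial epithelial primary cells, 24 h post-dosing; bidirectional curve fit vs DMSO baseline, gain or loss of signal scored.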

[16] = read-out: urokinase plasminogen activator (uPA), PLAU (gene 5328); test: BSK_BE3C_uPA: BioMAP Diversity Plus: BE3C Assay for urokinase plasminogen activator (uPA) Biomarker Activity (AID 2283038); conditions: primary human bronchial epithelial cells; actives raise or lower the signal
Procedure, shortened: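 Using confluent primary human lung bronchial epithelial cultures, we dosed chemicals, waited 24 h, then ran a uPA ELISA, fitting bidirectionally against DMSO.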

[17] = read-out: Urokinase-type plasminogen activator receptor (uPAR), PLAUR (gene 5329); test: BSK_BE3C_uPAR: BioMAP Diversity Plus: BE3C Assay for Urokinase-type plasminogen activator receptor (uPAR) Biomarker Activity (AID 2283039); conditions: primary human bronchial epithelial cells; actives raise or lower the signal
Procedure, shortened: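 ELISA readout of uPAR on human lung primary bronchial epithelial cells, 24 h post-dosing. Bidirectional curve fit relative to DMSO vehicle baseline; gain or loss of signal both scored.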

[18] = BSK_3C_Vis: BioMAP Diversity Plus: 3C Assay for Morphology Visualization (AID 2283025); conditions: primary human endothelial cells (HUVEC);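 also: fitted both ways so gain or loss versus DMSO counts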;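 as to AC50: light microscopy image of cell morphology used as background control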
Procedure, shortened: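 HUVEC, 3C system; light microscopy of morphology at 24 h post-dose. Bidirectional fit vs DMSO baseline. Secondary readout, background-control function.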

[19] = read-out: Monokine induced gamma interferon (MIG), CXCL9 (gene 4283); test: BSK_BE3C_MIG: BioMAP Diversity Plus: BE3C Assay for Monokine induced gamma interferon (MIG) Biomarker Activity (AID 2283035); conditions: primary human bronchial epithelial cells; actives raise or lower the signal;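 also: MIG protein measured by ELISA in BE3C cultures after 24 h of dosing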
Procedure, shortened: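 hu bronchial epithelial 1° cells, 24 h cpd; MIG by ELISA; bidirectional fit, DMSO = baseline.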

[20] = read-out: Transforming growth factor beta 1 (TGFb1), TGFB1 (gene 7040); test: BSK_BE3C_TGFb1: BioMAP Diversity Plus: BE3C Assay for Transforming growth factor beta 1 (TGFb1) Biomarker Activity (AID 2283036); conditions: primary human bronchial epithelial cells; actives raise or lower the signal
Procedure, shortened: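 Read-out: ELISA for TGF-b1 in primary human bronchial epithelial cultures, 24 h post-dose. Bidirectional curve fitting vs DMSO control; gain or loss of signal both scored.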

Measured: AC50

human Vitamin D Receptor (VDR), VDR (gene 7421), sequence (P11473 whole entry, looked up): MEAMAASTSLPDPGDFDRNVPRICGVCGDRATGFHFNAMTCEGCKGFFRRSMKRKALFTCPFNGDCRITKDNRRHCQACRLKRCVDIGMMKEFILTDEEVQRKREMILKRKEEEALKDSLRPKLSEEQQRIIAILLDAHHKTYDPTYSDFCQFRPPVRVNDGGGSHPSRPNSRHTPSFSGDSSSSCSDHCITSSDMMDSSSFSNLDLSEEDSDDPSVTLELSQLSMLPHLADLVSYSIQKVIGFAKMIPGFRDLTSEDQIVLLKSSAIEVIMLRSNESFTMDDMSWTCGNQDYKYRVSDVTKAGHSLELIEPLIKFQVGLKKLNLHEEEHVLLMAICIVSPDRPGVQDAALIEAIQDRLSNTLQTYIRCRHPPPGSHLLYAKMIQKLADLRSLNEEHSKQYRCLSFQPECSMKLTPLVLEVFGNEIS

OC(O)C(F)(F)C(F)(F)F
inactive: [1] | [2] | [3] | [4] | [5] | [6] | [7] | [8] | [9] | [10] | [11] | [12] | [13] | [14] | [15] | [16] | [17]

CCN(CC)c1ccc(C=O)cc1
inactive: [1] | [2] | [3] | [4] | [5] | [18] | [6] | [7] | [8] | [9] | [10] | [11] | [12] | [13] | [14] | [19] | [20] | [15] | [16] | [17]

O=C(Cl)C(F)(F)C(F)(F)C(F)(F)C(F)(F)C(F)(F)C(F)(F)F
inactive: [1] | [2] | [3] | [4] | [5] | [7] | [8] | [9] | [10] | [11] | [12] | [13] | [14] | [15] | [16] | [17]
active: [1] 27 µM | [5] 29.3 µM and 30 µM

O=C(O)C(F)(F)C(F)(F)C(F)(F)OC(F)(F)F
active: [5] 37.3 µM | [9] 5.95 µM
inactive: [1] | [2] | [3] | [4] | [5] | [7] | [8] | [9] | [10] | [11] | [12] | [13] | [14] | [15] | [16] | [17]

CCN(CC)c1ccc(N=Nc2ccccc2)cc1
active: [1] 20 µM | [4] 12.1 µM | [18] 8.8 µM | [7] 20 µM | [11] 20 µM | [13] 16.9 µM | [14] 10.2 µM | [20] 20 µM | [15] 29.3 µM
inactive: [2] | [3] | [5] | [8] | [9] | [10] | [12] | [16] | [17]

O=C1C=CC(=O)N1c1ccc(Cc2ccc(N3C(=O)C=CC3=O)cc2)cc1
active: [1] 7.33 µM | [2] 12 µM | [4] 11.5 µM | [5] 4.99 µM | [18] 5.63 µM | [7] 12.1 µM | [8] 3.04 µM | [9] 11.3 µM | [10] 9.9 µM | [11] 10.6 µM | [12] 2.8 µM | [13] 9.59 µM | [14] 2.6 µM | [20] 1.6 µM | [15] 3.54 µM | [16] 2.62 µM | [17] 3.31 µM
inactive: [3]

From PubChem BioAssay (EPA / NIEHS)
